Data on 15 compounds can be found in PubChem BioAssay (NCATS).

SMILES strings stand for the structures. Inconclusive results are not listed. Activity calls are given as the source filed them. Calls follow the shape of the dose curve; as a rule, active = well fitted curve in the direction sought with a large enough effect; inconclusive = small, poorly fitted or top-dose-only effect, or another doubt; inactive = no such curve, though single readings can be large; an effect the other way counts as inactive or inconclusive.
Also: nearly all actives have a fitted effect of over 35% in size.
Potency is read from the fitted curve at half-maximal effect.

The first assay in a line: Quantitative highthroughput screen to assess conditional lethalithy of P12 Ichikawa cells grown in RPMI1640 with untreated serum (RPMI+s) (AID 1963881). The following applies: ATP luminescence, 48 h; Potency: viability; series mostly up to 45.8 µM. A digest of the protocol:
(§1)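 Each medium arm—HPLM with 10% dialyzed FBS, or RPMI1640 with 5 mM glucose and 10% untreated or dialyzed FBS—was screened against an 11-point, 3-fold compound titration for 48 h at 37 °C, with CellTiter-Glo luminescence as endpoint.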
With `COc1ccc(Nc2cc(-c3cnc(N)nc3)nc(N3CCOCC3)n2)cn1`, the Potency was 2.35 µM (active). For `CC1=C(C(=O)Nc2cc3cn[nH]c3cc2F)C(c2ccc(C(F)(F)F)cc2)CC(=O)N1` (stereo not given), the Potency is 10.5 µM (active).

For the compound `CN1CCN(CCCN2c3ccccc3Sc3ccc(Cl)cc32)CC1`, the Potency is 8.33 µM (active).

A further assay can be described thus: Quantitative highthroughput screen to assess conditional lethalithy of SEM cells grown in Human Plasma-Like Medium with dialyzed fetal bovine serum (HPLM+ds) (AID 1963882). The following applies: SEM B-ALL cells in HPLM+ds, CellTiter-Glo viability, 48 h; series mostly up to 45.8 µM. A digest of the protocol:
as §1
On the technique in general: ATP-based viability assays read luminescence as a measure of living cells.
As for `CO[C@H]1C[C@@H]2CC[C@@H](C)[C@@](O)(O2)C(=O)C(=O)N2CCCC[C@@H]2C(=O)O[C@H]([C@H](C)C[C@@H]2CC[C@H](OCCO)[C@H](OC)C2)CC(=O)[C@H](C)C=C(C)[C@@H](O)[C@@H](OC)C(=O)[C@H](C)C[C@H](C)C=CC=CC=C1C`, the Potency was 0.59 µM (active). On to `C#C[C@]1(O)CC[C@@H]2[C@@H]3CCc4cc(O)ccc4[C@H]3CC[C@@]21C`, for which the Potency is 14.8 µM (active). Consider `COc1cc2nc(-c3cc(F)ccc3O)nc(N[C@@H]3CNC[C@@H]3C(C)(C)O)c2cc1OC`, for which the Potency was 0.332 µM (active). Turning to `CS(=O)(=O)Oc1ccc2c(NC(N)=O)c(C(=O)c3ccc(Cl)cc3Cl)oc2c1`, the Potency entry was “inactive”.

Take `Cc1cc(=O)c2c(O)c3c(O)cc(=O)c4c3c3c(cc(O)c1c23)C(C)(C)C=4O`: the Potency entry was “inactive”. Take `CN(C)CCOc1ccc(C(=C(CCCl)c2ccccc2)c2ccccc2)cc1`: the Potency was 5.9 µM (active).

Another assay in a line: Quantitative highthroughput screen to assess conditional lethalithy of SEM cells grown in RPMI1640 with unreated serum (RPMI+s) (AID 1963883). The settings on record: SEM B-ALL cells, CellTiter-Glo viability, 48 h; series mostly up to 45.8 µM. A digest of the protocol: as §1
`CN1CCCC(n2nc(Cc3ccc(Cl)cc3)c3ccccc3c2=O)CC1` (stereo not given): the Potency result is “inactive”.

Take `C[C@]12CC[C@@H]3c4ccc(O)cc4CC[C@H]3[C@H]1CC[C@H]2O`: the Potency was 18.7 µM (active). Still for that read-out and setting: in the case of `CCCCC[C@H](O)C=C[C@H]1[C@H](O)CC(=O)[C@H]1CCCCCCC(=O)O` it was 4.18 µM (active). `CC(C)=CCCC(C)=CCCC(C)=CCSc1ccccc1C(=O)O`: the Potency is 6.62 µM (active). Consider `C[C@@H](Oc1ccc2[nH]nc(C=Cc3cnn(CCO)c3)c2c1)c1c(Cl)cncc1Cl`, for which the Potency is 0.264 µM (active). With `COc1cc2nc(-c3cc(F)ccc3O)nc(N[C@@H]3CNC[C@@H]3C(C)(C)O)c2cc1OC`, the Potency was 0.469 µM (active).

Regarding `CS(=O)(=O)Oc1ccc2c(NC(N)=O)c(C(=O)c3ccc(Cl)cc3Cl)oc2c1`, the Potency result was “inactive”. For `CN(C)CCOc1ccc(C(=C(CCCl)c2ccccc2)c2ccccc2)cc1`, the Potency is 3.32 µM (active).

A short description of the next assay: Quantitative highthroughput screen to assess conditional lethalithy of SEM cells grown in RPMI1640 with dialyzed fetal bovine serum (RPMI+ds) (AID 1963884). The following applies: SEM B-ALL cells, RPMI+dialyzed FBS, CellTiter-Glo viability, 48 h; series mostly up to 45.8 µM. A digest of the protocol:
as §1
For the compound `CN1CCCC(n2nc(Cc3ccc(Cl)cc3)c3ccccc3c2=O)CC1` (stereo not given), the Potency entry was “inactive”.

Regarding `C[C@]12CC[C@@H]3c4ccc(O)cc4CC[C@H]3[C@H]1CC[C@H]2O`, the Potency is 20.9 µM (active).

On to `C#C[C@]1(O)CC[C@@H]2[C@@H]3CCc4cc(O)ccc4[C@H]3CC[C@@]21C`, for which the Potency is 11.8 µM (active). For `CC(C)=CCCC(C)=CCCC(C)=CCSc1ccccc1C(=O)O`, the Potency was 11.8 µM (active). In the case of `CS(=O)(=O)Oc1ccc2c(NC(N)=O)c(C(=O)c3ccc(Cl)cc3Cl)oc2c1`, the Potency entry is “inactive”. `CN1CCN(CCCN2c3ccccc3Sc3ccc(Cl)cc32)CC1`: the Potency entry was “inactive”. Consider `Cc1cc(=O)c2c(O)c3c(O)cc(=O)c4c3c3c(cc(O)c1c23)C(C)(C)C=4O`, for which the Potency entry is “inactive”. On to `CO[C@H]1/C=C\O[C@@]2(C)Oc3c(C)c(O)c4c(O)c(c5c(nc6cc(C)ccn65)c4c3C2=O)NC(=O)C(C)=CC=C[C@H](C)[C@H](O)[C@@H](C)[C@@H](O)[C@@H](C)[C@H](OC(C)=O)[C@H]1C`, for which the Potency was 14.8 µM (active).
